Data on 39 compounds can be found in PubChem BioAssay AID624331 (National Center for Advancing Translational Sciences (NCATS), 2012).

Molecules are shown by their SMILES. Results filed as inconclusive are left out. Where a call stands in place of a potency, no number is given. Active and inactive are the calls of the source. Calls come from the whole dose curve; as a rule, active = well fitted activation curve with a large enough effect; inconclusive = small, poorly fitted or top-dose-only effect; inactive = no such curve, though single readings can be large or run the other way.
Potency is the fitted concentration of half-maximal effect.

The test can be described thus: qHTS assay for re-activators of p53 using a Luc reporter: Hit Validation with no p53 Expressed. Conditions: p53-null cells, luciferase reporter counter-screen; series mostly up to 46.1 µM. The essentials: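 Without p53 expression, cells (1000/well, Opti-MEM + 10% FBS) were exposed 24 h at 37 deg C to compounds in a 1:5 series from 10 mM stock (top 46.1 µM in well). Luminescent signal read 10 min after Amplite addition; actives flag unspecific activation.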
For orientation: Quantitative high-throughput screening tests each substance at several concentrations.
Consider `CC(Sc1nc(N)cc(=O)[nH]1)C(=O)NNC(=O)c1cccc(Cl)c1` (centres undefined), for which the Potency result was “inactive”.
On to `Cc1ccc(C(C)C)c(OCc2ccc(C(=O)N/N=C/c3ccc(O)cc3O)cc2)c1`, for which the Potency entry was “inactive”.
In the case of `O=C(Nc1ccc(CN2CCOCC2)cc1)c1cc2ccccn2n1` it was “inactive”; in that of `CS(=O)(=O)n1nc(-c2ccccc2)nc1NCc1ccco1`, “inactive”; in that of `O=C(O)c1ccc(N/N=C/c2ccc3ncccc3c2)cc1`, “inactive”.
For `Cc1ccc2nc(N3C(=O)C(O)=C(C(=O)c4ccc(C)o4)C3c3ccco3)sc2c1` (centres undefined), the Potency entry is “inactive”.
Under `O=C(/C=C/c1ccc([N+](=O)[O-])s1)N1CCCCC1` stands “inactive”; under `O=[N+]([O-])c1ccc(NC(=S)NCCc2ccc(F)cc2)cc1`, “inactive”; under `O=c1c2ccccc2oc2ccc(-c3ccc4cc[nH]c4c3)cc12`, “inactive”.
For the compound `Cc1noc(C)c1C(=O)Nc1nc(-c2ccc(F)cc2)cs1`, the Potency entry is “inactive”.
Under `O=C(NNC(=O)c1cc(-c2ccccc2)nn1-c1ccccc1)c1ccccc1` stands “inactive”.
In the case of `Cc1cccc(-c2noc(CCC(=O)N3CCN(c4cc(C)ccc4C)CC3)n2)c1` it was “inactive”; in that of `COc1ccccc1/C=C/C(=O)Nc1ccc2c(c1)CCC2`, 2910 nM (active); in that of `CCCCC(=O)NC(c1ccc(Cl)cc1Cl)c1ccc2cccnc2c1O` (centres undefined), “inactive”.
Turning to `Cc1nc(NCCc2ccccc2)c2nnn(Cc3ccccc3Cl)c2n1`, the Potency result is “inactive”.
As to `Cc1ccc(OCC(=O)Nc2ccc(Cl)cc2)c([N+](=O)[O-])n1`, the Potency entry is “inactive”.
In the case of `CCOc1ccc(S(=O)(=O)c2c(C(=O)c3ccc(C)cc3)cnc3cc4c(cc23)OCCO4)cc1`, the Potency entry was “inactive”.
Under `CC(=O)Oc1ccc(Cl)cc1/C=C/c1ccc2ccccc2n1` stands 23100 nM (active); under `Cc1cc(NC(=O)c2ccc3c(c2)OCCO3)no1`, “inactive”; under `C=CCn1c(C)cc(C(=O)CSc2nc3ccccc3o2)c1C`, “inactive”.
Under `c1ccc(-c2cn3c(n2)SCC3)cc1` stands “inactive”; under `CCN(Cc1ccccc1)C(=O)CN1C(=S)NC(C)(C)CC1C` (centres undefined), “inactive”; under `Cc1nc(SCC(=O)Nc2nccs2)c(C#N)c(C)c1C`, “inactive”.
Take `Cc1cc(C(=O)NC2CCCCC2)c(C)n1-c1ccc(F)cc1`: the Potency result was “inactive”.
On to `O=c1oc2ccccc2nc1/C=C(O)/C=C/c1ccc(F)cc1`, for which the Potency entry was “inactive”.
With `CCOC(=O)N1CCN(S(=O)(=O)c2ccc(C(=O)NNc3nc4c(C)cc(C)cc4s3)cc2)CC1`, the Potency result is “inactive”.
On to `COc1ccc(N2CCN(CCCNC(=O)C3(S(=O)(=O)c4ccc(Cl)cc4)CC3)CC2)cc1`, for which the Potency entry is “inactive”.
Take `O=c1oc2ccccc2cc1-c1cn(-c2ccccc2)c(=S)[nH]1`: the Potency entry was “inactive”.
As to `Nc1nonc1-n1nnc(C(=O)N/N=C/c2ccc(Br)cc2)c1CSC1=NCCS1`, the Potency entry is “inactive”.
In the case of `Cc1ccccc1-c1noc(N)c1C#N` it was “inactive”.
In the case of `Nc1nc2ccc(N3CCOCC3)cc2s1`, the Potency entry was “inactive”.
For the compound `CCOc1ccc(NC(=O)c2cnsn2)cc1`, the Potency result was “inactive”.
For `Cc1ccc(NC2=C(Cl)C(=O)c3ccccc3C2=O)cc1`, the Potency entry is “inactive”.
Take `CCCOc1ccc(-c2cc3onc(-c4ccccc4)c3c(=O)n2C)cc1`: the Potency entry was “inactive”.
For the compound `N#C/C(=C/c1ccccc1[N+](=O)[O-])c1nc(C2CC2)cs1`, the Potency result is “inactive”.
As for `C(=N\Nc1nc2ccccc2s1)/c1ccc2c(c1)OCO2`, the Potency result was “inactive”.
For the compound `c1ccc(COc2ccc(OCCOCCn3cncn3)cc2)cc1`, the Potency is 1300 nM (active).
In the case of `O=C(Nc1nnc(-c2ccccc2F)s1)C1CCN(S(=O)(=O)c2ccc(Cl)cc2)CC1` it was “inactive”.
Regarding `Cc1ccsc1/C=C(\C#N)C(=O)Nc1c(C)n(C)n(-c2ccccc2)c1=O`, the Potency result is “inactive”.
